Drawing on PubChem BioAssay (NCATS), this text covers Potency and activity (max response) for 22 molecules.

Several values for one entry are separate records, joined by “and”; a condition that tells them apart may be missing. Equal values may be shown once. Results filed as inconclusive are left out. More than one record can exist for a structure, and the calls need not agree. Activity calls are given as the source filed them. Calls come from the whole dose curve; as a rule, active = well fitted curve in the direction sought with a large enough effect; inconclusive = small, poorly fitted or top-dose-only effect, or another doubt; inactive = no such curve, though single readings can be large; an effect the other way counts as inactive or inconclusive.

Assay [1] can be described thus: Viability qHTS for spleen associated tyrosine kinase inhibitor (SYKi) drug resistant MV4-11 cells (AID 1963824). Note: nearly all actives have a fitted effect of over 35% in size. As to conditions: SYKi-resistant MV4-11 viability, CellTiter-Glo, 72 h; series mostly up to 45 µM. In short, it runs like this:
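CellTiter-Glo luminescence, read 10 min after reagent addition, reports viability after a 72 hr compound exposure. Cells are an MV4-11 line made resistant to SYK inhibition, seeded at 500 per well onto compound-containing plates.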

A short description of assay [2]: Quantitative highthroughput screen to assess conditional lethalithy of NOMO1 cells grown in RPMI1640 with untreated serum (RPMI+s) (AID 1963876).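 For Viability: 100% = DMSO wells and 0% = empty wells without cells.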 Note: nearly all actives have a fitted effect of over 35% in size. As to conditions: NOMO1 AML cells in RPMI+serum, CellTiter-Glo viability, 48 h; series mostly up to 45.8 µM. In short, it runs like this: (§1)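 Each medium arm—HPLM with 10% dialyzed FBS, or RPMI1640 with 5 mM glucose and 10% untreated or dialyzed FBS—was screened against an 11-point, 3-fold compound titration for 48 h at 37 °C, with CellTiter-Glo luminescence as endpoint.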

A short description of assay [3]: Quantitative highthroughput screen to assess conditional lethalithy of NOMO1 cells grown in RPMI1640 with dialyzed fetal bovine serum (RPMI+ds) (AID 1963877).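 For Viability: 100% = DMSO control wells and 0% = empty wells.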 Note: nearly all actives have a fitted effect of over 30% in size. As to conditions: NOMO1 in RPMI+dialyzed FBS viability, ATP luminescence, 48 h; series mostly up to 45.8 µM. In short, it runs like this: as §1
Assay [4] can be described thus: Cellular viability qHTS for adrenocortical cancer (ACC) cell line NCI-H295R (AID 1963990). Note: nearly all actives have a fitted effect of over 60% in size. Particulars: CellTiter-Glo ATP luminescence, 48 h; series mostly up to 46.1 µM. In short, it runs like this: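 Adrenocortical carcinoma cells, suspended at 300 000 cells/mL in serum-free DMEM plus ITS, rested overnight before pin transfer of compound. After two days' incubation, ATP-dependent luminescence was recorded and curve-fitted.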
In general terms: Quantitative high-throughput screening tests each substance at several concentrations.

A short description of assay [5]: Quantitative highthroughput screen to assess conditional lethalithy of NOMO1 cells grown in Human Plasma-Like Medium with dialyzed fetal bovine serum (HPLM+ds) (AID 1963878).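 For Viability: 100% = DMSO wells and 0% = empty wells on each plate.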 Note: nearly all actives have a fitted effect of over 35% in size. Particulars: NOMO1 AML cells in HPLM+ds, CellTiter-Glo viability, 48 h; series mostly up to 45.8 µM. In short, it runs like this: as §1
A general note: Cellular ATP, detected with luciferase, serves as a proxy for viable cell number.

Assay [6] is described as follows: Quantitative highthroughput screen to assess conditional lethalithy of P12 Ichikawa cells grown in Human Plasma-Like Medium with dialyzed fetal bovine serum (HPLM+ds) (AID 1963879). Note: nearly all actives have a fitted effect of over 35% in size. Particulars: ATP luminescence, 48 h; Potency: viability; series mostly up to 45.8 µM. In short, it runs like this:
as §1

Assay [7] in a line: Quantitative highthroughput screen to assess conditional lethalithy of P12 Ichikawa cells grown in RPMI1640 with dialyzed fetal bovine serum (RPMI+ds) (AID 1963880).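 For Viability: 100% = DMSO wells and 0% = empty wells on each plate.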 Note: nearly all actives have a fitted effect of over 35% in size. As to conditions: ATP luminescence, 48 h; Potency: P12-Ichikawa viability; series mostly up to 45.8 µM. The method, boiled down:
as §1

The nature of assay [8]: Quantitative highthroughput screen to assess conditional lethalithy of P12 Ichikawa cells grown in RPMI1640 with untreated serum (RPMI+s) (AID 1963881).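 For Viability: 100% = DMSO wells and 0% = empty wells without cells.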 Note: nearly all actives have a fitted effect of over 35% in size. Particulars: ATP luminescence, 48 h; Potency: viability; series mostly up to 45.8 µM. In short, it runs like this: as §1
A short description of assay [9]: Quantitative highthroughput screen to assess conditional lethalithy of SEM cells grown in Human Plasma-Like Medium with dialyzed fetal bovine serum (HPLM+ds) (AID 1963882). Note: nearly all actives have a fitted effect of over 35% in size. As to conditions: SEM B-ALL cells in HPLM+ds, CellTiter-Glo viability, 48 h; series mostly up to 45.8 µM. In short, it runs like this:
as §1

The nature of assay [10]: Quantitative highthroughput screen to assess conditional lethalithy of SEM cells grown in RPMI1640 with unreated serum (RPMI+s) (AID 1963883).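 For Viability: 100% = DMSO wells and 0% = empty wells without cells.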 Note: nearly all actives have a fitted effect of over 35% in size. As to conditions: SEM B-ALL cells, CellTiter-Glo viability, 48 h; series mostly up to 45.8 µM. In short, it runs like this:
as §1

Assay [11] in a line: Quantitative highthroughput screen to assess conditional lethalithy of SEM cells grown in RPMI1640 with dialyzed fetal bovine serum (RPMI+ds) (AID 1963884).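 For Viability: 100% = DMSO control wells and 0% = empty wells without cells.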 Note: nearly all actives have a fitted effect of over 35% in size. Particulars: SEM B-ALL cells, RPMI+dialyzed FBS, CellTiter-Glo viability, 48 h; series mostly up to 45.8 µM. In short, it runs like this:
as §1

Assay [12] in a line: Cellular viability qHTS for adrenocortical cancer (ACC) cell line SW-13 (AID 1963989).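 For activity (max response): cells grown in serum-free medium with ITS supplement; % is set by controls: 0 for no effect and ±100 for the full control effect.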 Note: nearly all actives have a fitted effect of over 65% in size. As to conditions: SW-13 ACC cells viability, CellTiter-Glo, 48 h; activity (max response): stronger effect = lower value. The method, boiled down:
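IC50 and maximal-response values come from four-parameter logistic fits of titration data. SW-13 cells in serum-free medium received compounds (up to 46 uM final) for 48 h before CellTiter-Glo luminescence.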
Potency is the fitted concentration of half-maximal effect.

Regarding `c1cc(N[C@@H]2CCNC2)nc(-c2cnc3ccc(-c4cn[nH]c4)cn23)c1`, the Potency in [1] is 0.0066 µM (active); in assay [3], 5.9 µM (active). Besides, the Potency result in [2] and in assay [4] was “inactive” in each case.

In the case of `CCCNCC(O)COc1ccccc1C(=O)CCc1ccccc1` (centres undefined), in assay [1], the Potency is 15 µM (active) and 16.6 µM (active). The Potency entry in [3], in assay [5], in [6], in assay [7], in assay [8] and in [9] was “inactive” throughout. The Potency result in assay [10] and in [11] was “inactive” throughout.

Take `OCCN(CCO)c1nc(N2CCCCC2)c2nc(N(CCO)CCO)nc(N3CCCCC3)c2n1`: the Potency was 18.8 µM (active) and 14.8 µM (active) in assay [1]; 1.46 µM (active) and inactive in [4]. Besides, the Potency result in assay [2] and in [9] was “inactive” each time.

Turning to `C[C@@H]1CC[C@@]2(OC1)OC1CC3C4CC=C5CC(O)CCC5(C)C4CCC3(C)C1[C@@H]2C` (some centres undefined), the Potency result in [1] and in assay [4] was “inactive” throughout. The Potency in assay [5] is 13.2 µM (active); in assay [6], 11.8 µM (active); in assay [7], 18.7 µM (active). Besides, in assay [12], the activity (max response) is -3.87% (inactive).

Regarding `c1ccc2c(Cc3c[nH]c4ccccc34)c[nH]c2c1`, the Potency in assay [1] and in assay [11] was 20.9 µM (active) throughout. The Potency result in [2] was “inactive”.

For `Nc1nc(=O)n([C@H]2C[C@H](O)[C@@H](CO)O2)cc1F`, the values for the Potency in [1], in assay [3] and in assay [8] were 0.0295 µM (active), 0.0209 µM (active) and 0.105 µM (active), respectively.

Take `CN(C)[C@@H](CCOc1cccc2ccccc12)c1ccccc1`: the Potency in assay [1] is 23.7 µM (active). The Potency entry in [5], in [6], in assay [8] and in assay [11] was “inactive” throughout.

Regarding `OCCn1cc(-c2cnc3nnn(Cc4ccc5ncccc5c4)c3n2)cn1`, the Potency in assay [1] was 20.9 µM (active). Moreover, the Potency entry in [3], in [7], in assay [8] and in assay [4] was “inactive” throughout. The activity (max response) in [12] was -4.78% (inactive).

Turning to `O=c1cc(CN2CCOCC2)occ1OCCCCCSc1ccnc2cc(C(F)(F)F)ccc12`, the Potency was 9.34 µM (active) in [1] and 15.8 µM (active) in assay [12]. Moreover, the Potency result in assay [3], in [5], in [9], in [10] and in assay [11] was “inactive” in each case.

In the case of `Cc1cc(Nc2nc(N[C@@H](C)c3ncc(F)cn3)ncc2Cl)n[nH]1`, the Potency in [1] is 1.05 µM (active); in [2], 7.43 µM (active); in assay [9], 5.26 µM (active); in assay [10], 1.05 µM (active); in assay [11], 2.64 µM (active). Further, in [12], the activity (max response) is -20.7% (inactive).

As to `CN(C)CCN(C)C(=O)c1ccc(NC(=O)Nc2ccc(-c3nc(N4CCOCC4)c4ccn(CC(F)(F)F)c4n3)cc2)cc1`, the Potency in assay [1] is 0.0525 µM (active); in assay [2], 0.132 µM (active); in [12], 0.708 µM (active).

`CN(C)C(=O)[C@H](O)[C@H](Cc1ccccc1)NC(=O)c1cc2cc(Cl)ccc2[nH]1`: the results for the Potency in [1], in [9] and in [10] were 20.9 µM (active), 2.09 µM (active) and 2.64 µM (active), respectively. Further, in assay [2], the Potency entry was “inactive”.

As to `O=c1cc(-c2ccccc2)oc2cc(O)cc(O)c12`, the Potency in [1] is 16.6 µM (active); in assay [5] it was 23.5 µM (active); in [6], 26.4 µM (active); in assay [7] it was 23.5 µM (active); in assay [8] it was 20.9 µM (active); in [9], 16.6 µM (active). For the same molecule, the Potency is 11.8 µM (active) in [10] and 16.6 µM (active) in assay [11].

Regarding `CN1CCc2c(n(Cc3ccc(C(=O)NO)cc3)c3ccccc23)C1`, the Potency is 18.6 µM (active) in assay [1], 26.4 µM (active) in assay [9], 23.5 µM (active) in assay [10] and 25.1 µM (active) in assay [4]. Also, in assay [3], the Potency result is “inactive”.

On to `Cc1ccnc2c1NC(=O)c1cccnc1N2C1CC1`, for which the Potency entry in assay [1], in [6], in [7], in assay [8], in assay [9] and in assay [10] was “inactive” throughout. In assay [4], the Potency result is “inactive”. In [3], the Potency is 2.09 µM (active). Besides, the activity (max response) in [12] was -0.191% (inactive).

Regarding `Cn1cc(-c2ccncc2)c(-c2ccc(OCc3ccc4ccccc4n3)cc2)n1`, the Potency is 7.42 µM (active) in assay [1], 14.8 µM (active) in assay [6] and 8.33 µM (active) in assay [7]. Further, the Potency entry in [3], in assay [5], in [9] and in assay [10] was “inactive” throughout.

Consider `CC(=O)OC1C(C)OC(Oc2c(-c3ccc(O)cc3)oc3cc(O)cc(O)c3c2=O)C(O)C1OC(C)=O` (centres undefined), for which the Potency in assay [1] was 20.9 µM (active). For the same molecule, the Potency entry in assay [3], in assay [5], in assay [6], in assay [7], in assay [8] and in assay [9] was “inactive” throughout. In addition, the Potency result in assay [11] and in assay [4] was “inactive” each time.

Consider `CCCCc1ccc(NS(=O)(=O)c2ccc(C)c(C(=O)N3CCN(c4cccc(C)c4C)CC3)c2)cc1`, for which the Potency in assay [1] is 42.8 µM (active); in [4], 44.7 µM (active). Besides, the Potency entry in assay [3], in assay [5], in assay [6], in [7], in assay [8] and in assay [9] was “inactive” each time. The Potency result in assay [10] and in [11] was “inactive” each time.

As to `CC(C)OC(=O)OCOP(=O)(CO[C@H](C)Cn1cnc2c(N)ncnc21)OCOC(=O)OC(C)C`, the Potency is 9.44 µM (active) in assay [1] and 23.5 µM (active) in [3]. Also, the Potency result in [6], in assay [7] and in assay [4] was “inactive” each time.

As for `O=C(CCc1ccc(O)cc1)c1c(O)cc(O)cc1O`, the Potency entry in assay [1], in assay [3], in assay [6], in assay [7], in assay [8] and in assay [9] was “inactive” in each case. For the same molecule, the Potency result in [10] and in assay [4] was “inactive” throughout. Besides, the activity (max response) in assay [12] is -4.39% (inactive).

As for `COc1cc2nccc(Oc3ccc(NC(=O)C4(C(=O)Nc5ccc(F)cc5)CC4)cc3)c2cc1OC`, the Potency in assay [1] was 0.0093 µM (active); in assay [12], 12.6 µM (active); in assay [4], 10 µM (active). Moreover, the Potency entry in assay [2] is “inactive”.

Consider `Nc1nc2[nH]cc(CCc3ccc(C(=O)N[C@@H](CCC(=O)O)C(=O)O)cc3)c2c(=O)[nH]1`, for which the results for the Potency in assay [1] and in [4] were 0.263 µM (active) and 3.16 µM (active), respectively. Further, the Potency result in assay [2] was “inactive”.
